BAZ2B block – blocks human BAZ2B; Q9UIF8; AlphaScreen BAZ2B-H3K14Ac peptide displacement; Potency, µM (titrated, usually from 114 µM), actives largely listed as inhibitors; 4.4% of 360,000 active; AID 504333; note: nearly all actives have a fitted effect of over 60% in size
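BAZ2B (50 nM) with biotin-H3(5-23)K14Ac peptide (50 nM) in PBS pH 7.4, 0.01% Tween-20, preformed 30 min, then compound 30 min at room temperature; top concentration 110uM. AlphaScreen streptavidin donor/nickel chelate acceptor beads (10 ug/mL final), 20 min dark, signal read.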
JMJD2A Tudor – JMJD2A Tudor domain (human) inhibition. AlphaScreen JMJD2A-Tudor / H3K4me3 peptide binding. Potency, µM (doses to about 114 µM), actives largely listed as inhibitors. 4.4% of 390,000 active. O75164; note: nearly all actives have a fitted effect of over 50% in size
HP1b chromo inh – inhibitors of HP1-beta chromodomain binding to methylated histone tails. P83916. AlphaScreen HP1-beta / biotin-H3K9me3 peptide binding. Potency, µM (top dose mostly 114 µM), usual class: inhibitors. 0.56% of 390,000 active. AID 540317; note: nearly all actives have a fitted effect of over 70% in size
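Compound inhibition of the preformed complex between 50 nM HP1-beta and 50 nM biotinylated H3K9me3 peptide was read by AlphaScreen. Buffer was PBS pH 7.4 with 0.01% Tween-20. Incubations ran 30 min at room temperature, with 10 ug/mL donor/acceptor beads.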
Sfp inh – blocks B. subtilis Sfp PPTase activity; Potency, µM, most hits filed as inhibitors; 3.5% of 310,000 active; Biochemical Sfp PPTase activity, qHTS; Q9F4F7;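 note: the enzyme is Sfp with the accession as filed and its product quenches rhodamine fluorescence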
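Sfp 15 nM + cpd, 15 min RT; start w/ rhodamine-CoA 5 uM, BHQ-2-YbbR 12.5 uM (final); 50 mM Hepes pH 7.6, 10 mM MgCl2, 0.01% NP-40, 0.01% BSA; read 525/598 nm at 0 and 30 min.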
G9a block – G9a (human) methyltransferase inhibition; G9a H3K9 monomethylation, AlphaScreen, 2 h; Potency, µM (series often up to 102 µM), hits mostly inhibitors; 8.8% of 350,000 active; AID 504332; note: nearly all actives have a fitted effect of over 75% in size
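Signal arises when biotinylated H3K9 peptide, once monomethylated, bridges streptavidin donor and antibody-captured acceptor beads. Enzyme at 20 nM was preincubated 15 min with test compounds; peptide 500 nM and SAM 20 uM then reacted for 2 h.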
Hits are given with their value; - = inactive; ? = inconclusive; . = no result shown; [ ] = dose if it differs, or a comment. In the library only some 12% were active in any assay of this set; here they are far more common. Calls come from the whole dose curve; as a rule, active = well fitted curve in the direction sought with a large enough effect; inconclusive = small, poorly fitted or top-dose-only effect, or another doubt; inactive = no such curve, though single readings can be large; an effect the other way counts as inactive or inconclusive.

SMILES | BAZ2B block | JMJD2A Tudor | HP1b chromo inh | Sfp inh | G9a block
CCc1nonc1NC(=O)c1oc2cc(C)c(Cl)cc2c1C | - | - | - | - | -
COc1ccc(CN(C)Cc2c(O)ccc3cc(Br)ccc23)cc1OC | ? | - | - | - | 25.1µM
CCCN(CC(=O)Nc1ccc(F)c(F)c1F)C(=O)C1=COCCO1 | - | - | - | . | 56µM
O=C(NCc1ccccc1)N1CCN(c2ccc(F)cc2)CC1 | - | -[11.4 µM] | ? | - | -
Nc1c(-c2ccccc2)c(CN2CCOCC2)nn1-c1ccc(F)cc1 | - | - | - | - | 20µM
COc1ccccc1C1CC(c2cccs2)=NN1C(=O)CCC(=O)O (centres undefined) | - | - | - | - | -

Assay outcomes as filed in PubChem BioAssay.
